Source: PubChem BioAssay (several laboratories)
hiPSC survival – enhancers of single-cell hiPSC survival, primary screen, ATPlite luminescence | survival enhancement, % at 20 µM | 100% = ROCK inhibitor wells, 0% = DMSO | hit rate 0.044% among 360,000; in the data active = survival enhancement above about 18%;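 note: cells exposed to compounds for 16 hours before the ATP read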
Myeloid diff 2 – induction of myeloid progenitor differentiation, primary screen, cell-based, flow cytometry, MLPCN library | calls only at 10 µM | AID 624256, 2012 | ER-HoxA9 myeloid progenitors, lysozyme-GFP differentiation | hit rate 1% among 360,000;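 active = normalized GFP-positive differentiation at or above the plate's own cutoff, the solvent-only control mean plus 3 SD; inconclusive = no clear call, values can overlap the other calls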;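 note: cells exposed to compound for four days before flow analysis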
H9c2 protect – cardioprotection against H2O2-induced cell death, primary screen, uHTS, H9c2 cells, ATPLite luminescence | hit rate 0.63% among 360,000 | AID 588492, 2011 | H9c2 cardiomyocytes, H2O2 injury protection, 2 h | protection from H2O2 cell death, % at 20 µM;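 active = compounds giving at least 50% protection of heart cells from peroxide-induced death in the single-dose screen, raw or plate-pattern-corrected value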;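 note: 0% = DMSO wells with peroxide and 100% = DMSO wells without peroxide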
ABCB6 inh 2 – ABCB6 transporter inhibitors, primary screen, K562-ABCB6 cells, flow cytometry, MLPCN library; ATP-binding cassette sub-family B member 6 (Homo sapiens), Q9NP58; fluorescence ratio to DMSO, % at 10 µM; hit rate 0.19% among 360,000; AID 602162, 2011; K562-ABCB6 porphyrin accumulation, 1 h; hits give low values;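 active = fluorescence ratio to DMSO below 75%, the collection mean minus 3 SD; inconclusive = too few cells collected in the well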;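 note: signal is porphyrin accumulated inside mitochondria; 100% equals median channel fluorescence of DMSO control wells; lower ratio means ABCB6 inhibition with less porphyrin fluorescence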
Target sequence (Q9NP58 whole entry, looked up): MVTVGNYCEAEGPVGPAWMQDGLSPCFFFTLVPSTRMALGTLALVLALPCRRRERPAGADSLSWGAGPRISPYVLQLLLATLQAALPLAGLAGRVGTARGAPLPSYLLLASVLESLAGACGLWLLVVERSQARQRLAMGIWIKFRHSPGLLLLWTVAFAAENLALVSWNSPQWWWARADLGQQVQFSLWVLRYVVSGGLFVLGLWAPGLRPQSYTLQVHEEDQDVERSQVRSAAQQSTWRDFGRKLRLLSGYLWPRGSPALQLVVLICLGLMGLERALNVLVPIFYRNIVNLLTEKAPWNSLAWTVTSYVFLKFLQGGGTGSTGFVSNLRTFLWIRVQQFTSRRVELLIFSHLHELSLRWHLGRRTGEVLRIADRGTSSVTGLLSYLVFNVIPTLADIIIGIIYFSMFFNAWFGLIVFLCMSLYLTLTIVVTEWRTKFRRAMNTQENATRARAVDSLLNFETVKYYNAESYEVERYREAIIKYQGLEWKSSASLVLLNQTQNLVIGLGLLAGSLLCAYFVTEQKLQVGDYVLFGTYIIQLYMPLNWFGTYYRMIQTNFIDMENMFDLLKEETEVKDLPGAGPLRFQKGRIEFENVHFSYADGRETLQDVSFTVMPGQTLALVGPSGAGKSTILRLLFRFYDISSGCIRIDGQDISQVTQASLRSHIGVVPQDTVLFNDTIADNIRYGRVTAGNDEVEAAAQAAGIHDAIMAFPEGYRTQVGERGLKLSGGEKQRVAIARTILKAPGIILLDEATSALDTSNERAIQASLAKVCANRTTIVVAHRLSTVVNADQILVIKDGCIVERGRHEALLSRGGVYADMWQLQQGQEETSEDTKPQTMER
beta cell repl – inducers of MIN6 beta-cell proliferation, primary screen, ATP luminescence, uHTS | proliferation, % at 10 µM | MIN6 cells proliferation, ATPlite luminescence, 48 h; cells starved in 0.2% serum; 100% = growth in 10% serum | hit rate 0.29% among 330,000 | AID 2380, 2010;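 active = compounds whose signal lies at least 3.5 SD above the mean of all wells on their plate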;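 note: 0% = DMSO-treated cells in low-serum medium and 100% = 10% serum control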
Myeloid diff – inducers of myeloid progenitor differentiation, confirmation, cell-based, GFP/Mac1 flow cytometry, cherry pick 01. shares compounds with Myeloid diff 2. ER-HoxA9 myeloid progenitors, GFP/Mac1 double-positive flow. calls only. hit rate 2% among 2,300;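 active = share of green or green-and-red cells above 9 and 9% in run 1 or 4 and 3% in run 2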
GFP autofluor – counter-screen for myeloid differentiation promoters: compound fluorescence; shares compounds with Myeloid diff 2; ER-HoxA9 myeloid progenitors, no estrogen, GFP autofluorescence flow cytometry; vehicle wells 0%, positive control 100%; fluorescence response, % (concentration not given with the values); hit rate 7.4% among 2,300; AID 651707;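 active = over 5% cells positive for green fluorescent reporter, or over 2% positive for both it and APC stain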;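 note: range taken on the double positive population between DMSO and positive control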
* hit, by the source's call; i = inactive; ? = inconclusive; . = not tested or not shown; + = active, no number. A selection: hits, their analogues and other compounds. The true share with any hit is near 2.2%.

SMILES	hiPSC survival	Myeloid diff 2	H9c2 protect	ABCB6 inh 2	beta cell repl	Myeloid diff	GFP autofluor
CCN(CC(=O)Nc1cccc(C(C)=O)c1)S(=O)(=O)c1ccc(OC)cc1	-2	i	5	97	-1	.	.
O=C(NCCc1nccs1)C1CCC(=O)N(Cc2cccc(C(F)(F)F)c2)C1 (configuration not stated)	-1	i	2	97	-2	.	.
CCOc1ccc(N=Cc2ccc(N(C)C)cc2)c(O)c1	0	i	-12	130	.	.	.
O=C(CSCc1c(F)cccc1Cl)NCc1ccco1	5	i	7	101	2	.	.
CC(C)CNC(=O)CCCc1ccccc1	-4	i	0	206	-4	.	.
CCC(C)[C@H](NC(=O)[C@@H]1Cc2c([nH]c3ccccc23)C2c3ccccc3C(=O)N21)C(=O)NCC1CCCO1 (some centres not stated)	-1	+	-1	103	4	i	0
CC[C@@H]1C(c2ccc(F)cc2)=NN(c2ccccc2)[C@H]1C(=O)N1CCOC1=O	-1	i	-5	105	.	.	.
CN(C(=O)C1CCCCC1)C1CCS(=O)(=O)C1 (configuration not stated)	0	i	-6	100	-3	.	.
O=C(Cc1ccccc1)N/N=C/c1ccc(-c2ccc([N+](=O)[O-])cc2)o1	-1	+	-5	95	0	i	3
CC(Oc1ccc(Cl)cc1Cl)C(=O)NCCCn1ccnc1 (configuration not stated)	0	+	-2	94	3	i	0
COC(=O)c1c(NC(=O)CSc2nnnn2-c2ccccc2)sc2c1CCC(C(C)(C)C)C2 (configuration not stated)	-1	i	-8	102	-3	i	0
COc1ccc(C(=S)N2CCOCC2)cc1OC(=O)c1ccccc1	0	i	-1	167	-1	.	.
Cc1ccc([C@H]2C[C@@H](O)[C@H](n3cc(COC(=O)c4ccccc4)nn3)CN2Cc2cccs2)cc1	-1	i	-10	103	.	i	0
COc1ccc(C(=O)NC(=S)Nc2ccc3c4c(cccc24)CC3)cc1OC	0	i	-14	99	-3	.	.
C/C(=N\NC(=O)c1ccc(Cl)cc1)c1ccccn1	1	?	3	107	-4	.	.
COc1ccc(NC(=O)C2CCN(C(=O)Nc3ccc(C)cc3)CC2)cc1OC	-1	i	-1	101	2	.	.
Cc1nn2c(N3CCOCC3)c3c(nc2c1-c1ccccc1)CCCC3	1	+	2	102	-1	i	2
COc1ccc(CNc2ccccc2)cc1Br	0	i	-5	108	-4	i	0
O=C(Nc1ccccc1N1CCOCC1)[C@@H]1O[C@H](CO)[C@H](O)[C@H](O)[C@H]1O	0	i	-2	94	.	.	.
CCCCn1c(=O)[nH]c2c(oc3ccccc32)c1=O	1	+	3	106	-5	i	0
COc1nc(-c2ccccc2)nc(C)c1CC(=O)O	0	i	-2	99	0	i	0
O=c1[nH][nH]cc1C=Nc1ccccc1O	0	+	-17	68*	-4	+	0
CCc1nc(SCC(=O)c2c[nH]c3ccccc23)n[nH]1	-3	i	6	120	-1	i	1
CCOc1cc(C(=O)Nc2ccc(C)cc2O)ccc1OCC(=O)N1CCOCC1	0	+	3	118	3	i	2
CC[C@]12c3[nH]c4cc(CCC(=O)N(C)C)ccc4c3CCN1C(=O)[C@@H](CC(=O)NCCC1=CCCCC1)C[C@@H]2C(=O)N1CCN(C(=O)c2ccco2)CC1	0	i	4	90	.	.	.
SMILES	hiPSC survival	Myeloid diff 2	H9c2 protect	ABCB6 inh 2	beta cell repl	Myeloid diff	GFP autofluor
O=C(CCN1CCN(c2ccccc2)CC1)Nc1ccccc1	1	i	-2	102	3	.	.
O=C(CCN1CCN(c2ccccc2)CC1)Nc1ccccc1F	-4	i	2	103	-2	i	0
COC(=O)C1Cc2ccccc2CN1S(=O)(=O)c1ccc(C)cc1 (configuration not stated)	-1	i	-6	103	-4	.	.
CC(C)(C)c1cc(Cl)c(O)c(NC(=S)NC(=O)c2cccnc2)c1	1	+	10	107	-6	i	0
COc1ccccc1NC(=O)c1cccc(S(=O)(=O)N2CCN(c3ccccc3)CC2)c1	0	i	-2	96	1	i	0
CN(C)c1ccc(S(=O)(=O)NCC(=O)N2CCN(c3ccccc3)CC2)cc1[N+](=O)[O-]	0	+	10	98	5	i	0
CCOc1ccc(NC(=O)CN(C)C(=O)C2CC(=O)N(Cc3ccco3)C2)cc1OCC (configuration not stated)	-1	i	8	97	9	.	.
COc1ccc(NC(=O)CN2c3cccc4cccc(c34)S2(=O)=O)cc1	4	i	22	110	-3	.	.
CC(=O)c1c(N2CCOCC2)[nH]c(-c2ccccc2)nc1=S	0	+	-3	97	0	+	0
O=C(CSc1nc2ccc(F)cc2c(=O)n1-c1ccccc1)Nc1ccc2c(c1)CCC2	0	+	-1	i	.	i	0
COc1cc(CNc2ccc3[nH]c(=O)[nH]c3c2)ccc1OCc1ccc(Cl)cc1	-1	i	-8	112	-6	i	0
CCOC(=O)c1cc2sccc2n1CC(=O)N1CCCc2ccccc21	6	+	2	103	-3	i	0
Cc1ccc(S(=O)(=O)N/N=C/c2cnn(C)c2C)cc1	2	i	0	90	-1	.	.
Cn1nc(C(=O)NNC(=O)c2cccc(Cl)c2)c2ccccc2c1=O	0	i	5	99	-2	.	.
C=CCN1CCN(C(=O)CSc2ccccc2)CC1	0	i	0	90	-3	.	.
O=C(CCCN1C(=O)/C(=C/c2ccco2)SC1=S)Nc1cccc(C(=O)O)c1	0	i	-5	97	-2	+	0
